Results reported in PubChem BioAssay (NCATS).
Unmarked numbers belong to inactive results. Records with an inconclusive call do not appear. Activity calls are given as the source filed them.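 The calls were made as follows, unless noted: active = compounds whose dose series gives a full or clear partial fitted curve of increased nuclear translocation; inconclusive = weak partial curve or effect only at the top dose; inactive = no dose-dependent translocation response.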

Columns and labels:
[1] = target: Glucocorticoid receptor (Homo sapiens) (UniProt P04150); experiment: GR-GFP Redistribution (AID 450); also: potency is read from the fitted curve at half-maximal effect
Sequence of Glucocorticoid receptor (Homo sapiens) (P04150 whole entry, looked up, the tested form may be a part): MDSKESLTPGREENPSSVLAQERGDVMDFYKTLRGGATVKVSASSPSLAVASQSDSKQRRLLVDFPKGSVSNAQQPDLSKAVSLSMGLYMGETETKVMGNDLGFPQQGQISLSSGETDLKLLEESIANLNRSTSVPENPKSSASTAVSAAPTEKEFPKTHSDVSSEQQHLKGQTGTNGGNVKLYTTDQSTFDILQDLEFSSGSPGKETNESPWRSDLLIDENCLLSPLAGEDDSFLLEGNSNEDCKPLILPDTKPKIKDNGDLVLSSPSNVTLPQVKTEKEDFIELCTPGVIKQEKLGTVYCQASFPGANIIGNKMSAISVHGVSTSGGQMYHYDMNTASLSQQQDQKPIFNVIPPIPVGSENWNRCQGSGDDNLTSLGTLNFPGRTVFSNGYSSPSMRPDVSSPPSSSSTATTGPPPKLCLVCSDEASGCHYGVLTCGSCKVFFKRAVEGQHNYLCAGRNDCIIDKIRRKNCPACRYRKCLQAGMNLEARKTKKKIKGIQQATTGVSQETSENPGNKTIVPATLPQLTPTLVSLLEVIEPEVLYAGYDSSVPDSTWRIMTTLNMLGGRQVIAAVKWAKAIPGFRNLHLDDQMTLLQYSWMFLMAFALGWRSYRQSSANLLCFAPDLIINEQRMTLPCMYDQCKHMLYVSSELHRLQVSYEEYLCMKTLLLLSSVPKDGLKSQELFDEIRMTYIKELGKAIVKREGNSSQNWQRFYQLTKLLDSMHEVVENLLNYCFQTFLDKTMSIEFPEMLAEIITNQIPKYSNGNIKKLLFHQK

[2] = Stat Signaling Pathway (AID 446; active = well fitted curve in either direction with a large enough effect, not every such curve was filed as active;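 also: ME-180 cervical cancer cells given 40 pM IL-6 alongside compound; SIE-controlled beta-lactamase reporter measured as 460/530 nm FRET emission ratio; % is scaled to controls: 0 for no effect and ±100 for the full control effect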); conditions: ME-180 SIE beta-lactamase reporter, IL-6 stimulated, 5 h; at 17.2 µM (top of the series) unless noted
Method in brief: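 ME-180 SIE-bla cells; overnight plating; cpd + IL-6 40 pM, 5 h, 37 C; LiveBLAzer 2.5 h RT; 460/530 nm emission ratio. Normalized to 300 pM IL-6 and 125 nM JAK inhibitor controls.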

[3] = qHTS Assay for Identification of Small Molecule Agonists for Hypoxia Response Element Signaling Pathway (AID 914; active = well fitted activation curve with a large enough effect in the signal ratio, with a control signal flat, not every such curve was filed as active; the % refers to the signal ratio; also: potency is read from the fitted curve at half-maximal effect); conditions: ME-180 (cervical carcinoma) HRE-bla reporter, beta-lactamase ratio, CoCl2, 17 h; activation: stronger effect = higher value
Method in brief: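 qHTS titration; ME-180 HRE-bla cells; EC50 CoCl2 co-treatment, 17 h at 37 degrees Celsius; CCF4 dye, ex 405nm, em 460nm and 530nm; %Activity from ratio; AC50.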

[4] = target: Glucocorticoid receptor (Homo sapiens) (UniProt P04150); experiment: GR-EFC Redistribution (AID 451; calls by dose curve; also: potency is read from the fitted curve at half-maximal effect); conditions: CHO-K1 GR-EFC translocation, beta-gal luminescence, 2 h
Method in brief: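 CHO-K1 cells stably expressing nuclear-localized β-gal enzyme acceptor and GR fused C-terminally to the enzyme donor fragment; ligand-driven nuclear translocation restores β-gal by complementation. Compounds titrated up to 46 uM final, 2 h at 37 °C; luminescence read.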

[5] = target: 3',5'-cyclic-AMP phosphodiesterase 4B (Homo sapiens) (UniProt Q07343); experiment: qHTS Assay for Inhibitors of PDE-IV (AID 607; active = well fitted activation curve with a large enough effect in the main read-out, with a control signal flat, not every such curve was filed as active; also: % of control where 0% means no effect)
Sequence of 3',5'-cyclic-AMP phosphodiesterase 4B (Homo sapiens) (Q07343 whole entry, looked up): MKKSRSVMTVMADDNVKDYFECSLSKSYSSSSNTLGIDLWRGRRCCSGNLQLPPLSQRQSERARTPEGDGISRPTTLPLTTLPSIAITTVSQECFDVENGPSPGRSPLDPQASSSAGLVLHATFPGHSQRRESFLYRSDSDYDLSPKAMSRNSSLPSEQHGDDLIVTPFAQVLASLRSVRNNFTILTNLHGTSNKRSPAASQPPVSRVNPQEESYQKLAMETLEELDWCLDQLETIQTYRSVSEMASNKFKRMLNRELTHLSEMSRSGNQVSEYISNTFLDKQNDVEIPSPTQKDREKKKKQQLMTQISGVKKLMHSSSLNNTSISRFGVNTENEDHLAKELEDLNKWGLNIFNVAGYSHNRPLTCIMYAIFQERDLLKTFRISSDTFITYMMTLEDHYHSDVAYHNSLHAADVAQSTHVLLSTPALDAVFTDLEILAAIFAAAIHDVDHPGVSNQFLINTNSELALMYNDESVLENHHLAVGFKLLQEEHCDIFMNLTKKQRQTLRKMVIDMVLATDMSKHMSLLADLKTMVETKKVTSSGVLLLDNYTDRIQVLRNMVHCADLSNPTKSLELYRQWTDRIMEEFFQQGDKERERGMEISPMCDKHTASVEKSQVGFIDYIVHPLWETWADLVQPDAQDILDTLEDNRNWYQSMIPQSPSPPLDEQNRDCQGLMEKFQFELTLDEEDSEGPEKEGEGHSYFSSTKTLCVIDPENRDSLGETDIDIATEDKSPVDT
Method in brief: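 ACTOne HEK293 cells carry a modified cAMP-gated CNG channel and express endogenous PDE4; plated 1000 cells/well, compounds up to 22.9 uM final. Membrane-potential dye fluorescence (ex 535/em 590) was read; parental cells received 10 uM forskolin + 100 uM RO 20-1724.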

[6] = target: Guanine nucleotide-binding protein G(i) subunit alpha-1 (Homo sapiens) (UniProt P63096); experiment: qHTS Assay for Inhibitors of RGS12 GoLoco Motif Activity (Green Fluorophore) (AID 879; active = well fitted curve in the direction sought with a large enough effect; an effect the other way counts as inactive or inconclusive;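 also: 0% = labeled peptide with Gαi1 and full inhibition = labeled peptide alone without protein; negative values mean loss of peptide binding seen as reduced polarization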)
Sequence of Guanine nucleotide-binding protein G(i) subunit alpha-1 (Homo sapiens) (P63096 whole entry, looked up): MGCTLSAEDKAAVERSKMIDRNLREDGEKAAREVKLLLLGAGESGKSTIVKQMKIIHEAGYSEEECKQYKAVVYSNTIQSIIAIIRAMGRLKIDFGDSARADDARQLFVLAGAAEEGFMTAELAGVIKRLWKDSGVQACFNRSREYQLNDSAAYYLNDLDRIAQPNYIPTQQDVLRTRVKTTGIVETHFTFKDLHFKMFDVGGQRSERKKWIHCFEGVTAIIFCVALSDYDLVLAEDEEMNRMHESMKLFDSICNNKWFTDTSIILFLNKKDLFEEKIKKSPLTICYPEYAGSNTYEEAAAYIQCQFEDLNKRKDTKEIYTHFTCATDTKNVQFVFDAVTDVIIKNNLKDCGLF
Method in brief: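 Fluorescence polarization assay: 50 nM Gαi1 with 10 nM FITC-labeled RGS12 GoLoco peptide in 10 mM Tris pH 7.5, 150 mM NaCl, 0.1 mM GDP, 0.05% NP40, 10 min at room temperature with compound.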

[7] = qHTS Assay for Identification of Small Molecule Antagonists for NFkB Signaling Pathway (AID 895; active = well fitted inhibition curve with a large enough effect in the signal ratio, with a control signal flat, not every such curve was filed as active; the % refers to the signal ratio; also: potency is read from the fitted curve at half-maximal effect)
Method in brief: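 NFkB-bla ME-180 cervical carcinoma cells with beta-lactamase reporter under NFkB response element; compounds added, then TNF alpha at 10 pM final (EC50), 5 h at 37 C. LiveBLAzer substrate 2 h, room temperature; emission 460/530 nm at 405 nm excitation.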

[8] = target: Muscarinic acetylcholine receptor M1 (Rattus norvegicus) (UniProt P08482); experiment: qHTS Assay for Antagonists of Acetylcholine Muscarinic M1 Receptor: Kinetic Measurement of Intracellular Calcium Response (AID 943; active = well fitted curve in the direction sought with a large enough effect; an effect the other way counts as inactive or inconclusive; also: nearly all actives have a fitted effect of over 75% in size)
Sequence of Muscarinic acetylcholine receptor M1 (Rattus norvegicus) (P08482 whole entry, looked up): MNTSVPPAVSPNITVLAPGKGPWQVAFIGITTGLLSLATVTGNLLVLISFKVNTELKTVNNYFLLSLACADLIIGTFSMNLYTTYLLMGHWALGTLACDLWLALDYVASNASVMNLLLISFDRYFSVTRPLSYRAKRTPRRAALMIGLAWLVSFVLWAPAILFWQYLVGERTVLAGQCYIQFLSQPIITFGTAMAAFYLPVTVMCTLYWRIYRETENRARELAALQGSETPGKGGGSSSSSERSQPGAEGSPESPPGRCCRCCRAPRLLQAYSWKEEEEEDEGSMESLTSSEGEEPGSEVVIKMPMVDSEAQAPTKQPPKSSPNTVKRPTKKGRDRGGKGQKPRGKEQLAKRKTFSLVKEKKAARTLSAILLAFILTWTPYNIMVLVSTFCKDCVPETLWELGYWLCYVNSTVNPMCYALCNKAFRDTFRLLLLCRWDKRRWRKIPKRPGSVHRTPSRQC
Method in brief: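 CHO cells expressing rat M1 receptor, Fluo-4 loaded, preincubated 10 min with compound, then stimulated with EC80 carbachol (100 nM final). Kinetic calcium fluorescence over 4 min; response taken as peak over basal signal.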

[9] = target: Pyruvate kinase (Leishmania mexicana) (UniProt Q27686); experiment: qHTS Validation Assay for Inhibitors of Leishmania Mexicana Pyruvate Kinase (AID 945; active = well fitted curve in the direction sought with a large enough effect; an effect the other way counts as inactive or inconclusive;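 also: 0% = DMSO only neutral control wells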)
Sequence of Pyruvate kinase (Leishmania mexicana) (Q27686 2-499 E452W): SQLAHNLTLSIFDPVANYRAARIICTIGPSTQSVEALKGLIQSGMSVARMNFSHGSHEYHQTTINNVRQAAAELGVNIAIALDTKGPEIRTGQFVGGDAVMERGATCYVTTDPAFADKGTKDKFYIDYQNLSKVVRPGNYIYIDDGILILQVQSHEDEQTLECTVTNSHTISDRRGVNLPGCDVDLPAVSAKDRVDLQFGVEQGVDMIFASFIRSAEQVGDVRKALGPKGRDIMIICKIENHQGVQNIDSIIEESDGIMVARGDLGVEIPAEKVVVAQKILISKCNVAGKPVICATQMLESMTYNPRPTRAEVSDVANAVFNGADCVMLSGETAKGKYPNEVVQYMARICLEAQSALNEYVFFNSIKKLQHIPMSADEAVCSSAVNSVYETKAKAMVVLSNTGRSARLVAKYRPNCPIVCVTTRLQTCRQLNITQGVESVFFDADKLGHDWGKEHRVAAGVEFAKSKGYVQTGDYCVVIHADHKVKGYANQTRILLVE
Method in brief: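 Read-out: luminescence from PKLight stop/detection reagent, data normalized to DMSO. Reaction: 0.2 nM E451W LmPYK, 0.5 mM PEP, 0.1 mM ADP, pH 7.2, 1 h room temperature.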

[10] = target: Pyruvate kinase PKM (Homo sapiens) (UniProt P14618); experiment: qHTS Assay for Activators of Human Muscle Pyruvate Kinase (AID 954; active = well fitted curve in the direction sought with a large enough effect, not every such curve was filed as active;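 also: 0% = uninhibited enzyme and -100% = no enzyme or full thiadiazolimine inhibition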)
Sequence of Pyruvate kinase PKM (Homo sapiens) (P14618 whole entry, looked up): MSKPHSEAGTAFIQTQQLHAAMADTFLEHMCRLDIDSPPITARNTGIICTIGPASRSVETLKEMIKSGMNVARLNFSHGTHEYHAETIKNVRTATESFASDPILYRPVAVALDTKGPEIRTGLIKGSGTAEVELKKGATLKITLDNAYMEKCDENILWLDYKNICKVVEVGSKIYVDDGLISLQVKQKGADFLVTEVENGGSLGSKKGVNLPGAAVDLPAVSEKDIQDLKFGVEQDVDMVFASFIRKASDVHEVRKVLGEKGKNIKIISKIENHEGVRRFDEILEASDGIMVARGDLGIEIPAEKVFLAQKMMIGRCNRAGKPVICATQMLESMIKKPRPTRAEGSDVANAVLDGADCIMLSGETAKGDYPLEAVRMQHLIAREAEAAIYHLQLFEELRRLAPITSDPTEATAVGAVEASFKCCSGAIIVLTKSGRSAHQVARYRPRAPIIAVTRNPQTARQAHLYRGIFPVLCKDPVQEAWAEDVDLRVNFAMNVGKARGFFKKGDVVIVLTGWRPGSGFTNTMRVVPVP
Method in brief: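 Luminescence from a luciferase ATP-detection/stop reagent reported PKM2 activity. Reactions contained 0.1 nM purified human enzyme, 0.5 mM PEP, 0.1 mM ADP and 7 mM MgCl2 at pH 7.2, run 1 h at RT.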

[11] = target: Alpha-galactosidase A (Homo sapiens) (UniProt P06280); experiment: Counterscreen for Glucocerebrosidase Inhibitors: qHTS Assay for Human alpha-Galactosidase at pH 4.5 (AID 992; active = well fitted curve in the direction sought with a large enough effect; an effect the other way counts as inactive or inconclusive; also: 0% is about no effect)
Sequence of Alpha-galactosidase A (Homo sapiens) (P06280 whole entry, looked up): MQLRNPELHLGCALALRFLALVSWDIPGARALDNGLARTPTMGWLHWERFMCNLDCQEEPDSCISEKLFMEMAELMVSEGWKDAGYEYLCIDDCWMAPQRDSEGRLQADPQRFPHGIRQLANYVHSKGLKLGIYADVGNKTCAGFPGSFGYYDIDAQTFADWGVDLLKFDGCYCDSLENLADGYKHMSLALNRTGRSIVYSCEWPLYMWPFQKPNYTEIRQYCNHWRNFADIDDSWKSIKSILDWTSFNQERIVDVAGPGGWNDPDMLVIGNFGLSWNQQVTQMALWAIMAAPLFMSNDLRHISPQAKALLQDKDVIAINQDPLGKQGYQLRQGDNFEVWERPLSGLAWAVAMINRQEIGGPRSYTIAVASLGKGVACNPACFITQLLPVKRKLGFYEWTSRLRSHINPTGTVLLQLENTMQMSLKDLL
Method in brief: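 Enzyme at 2 nM final was combined with compound (0.7 nM to 77 uM) and 80 uM 4-methylumbelliferyl alpha-D-galactopyranoside in 50 mM citric acid, 0.005% Tween-20, pH 4.5. After 20 min at room temperature, fluorescence was read (Ex 365/Em 440 nm); AC50 came from Hill fits.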

[12] = target: alpha-glucosidase (Oryza sativa, rice) (UniProt Q653V4); experiment: Counterscreen for Glucocerebrosidase Inhibitors: qHTS Assay for Rice alpha-Glucosidase at pH 5.0 (AID 997; active = well fitted curve in the direction sought with a large enough effect; an effect the other way counts as inactive or inconclusive;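 also: 0% = full activity with enzyme and -100% = basal without enzyme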)
Method in brief: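 Rice alpha-glucosidase (4 nM final) with 400 uM 4-methylumbelliferyl-alpha-D-glucopyranoside in citrate buffer pH 5.0, 20 min at room temperature, stopped at pH 10; fluorescence 365/440 nm, compounds 0.7 nM–77 uM, AC50 from Hill fits.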

[13] = qHTS Assay for Identification of Small Molecule Antagonists for Thrombopoietin (TPO) Signaling Pathway (AID 918; active = well fitted curve in the direction sought with a large enough effect; an effect the other way counts as inactive or inconclusive; also: potency is read from the fitted curve at half-maximal effect; nearly all actives have a fitted effect of over 60% in size); conditions: TPO-dependent cell signaling reporter, antagonist mode
Method in brief: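 Murine Ba/F3 cells expressing human TPO receptor and a Glycoprotein IIb promoter-luciferase reporter, IL-3-starved overnight, treated with compound plus TPO at EC50 (26 pM final). After 24 h at 37 C, luminescence read to detect inhibitors.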

CCCCN(CCCC)c1nc2ccccc2nc1C(C#N)C(=O)NCCCOC (stereo unspecified)
Potency [1]: > 20.6 µM

Cc1c(C)c2cc(Cl)c(O)c(CN3CCN(C)CC3)c2oc1=O
activity, negative = inhibition [2]: 11.1% | Potency [1]: > 20.6 µM | Potency [3]: 7.94 µM (active)

N=c1c2c(-c3ccccc3)c(-c3ccccc3)n(Cc3ccccc3)c2ncn1CCCn1ccnc1
activity, negative = inhibition [2]: 9.95% | Potency [1]: > 20.6 µM

Cc1coc2c(O)cc3c(c12)OC1(N2CCCCC2)C(=O)NCCCC31 (stereo unspecified)
activity, negative = inhibition [2]: -21.8% | Potency [1]: > 20.6 µM

N#C[C@@H](Cc1ccc(O)c(O)c1)C(=O)N1CCc2ccccc21
activity, negative = inhibition [2]: 26% [at 38 µM] | Potency [1]: > 46 µM | Potency [4]: > 46 µM | Potency [5]: inactive | outcome [6]: inactive | Potency [7]: 10 µM (active) | Potency [8]: inactive | Potency [9]: inactive | outcome [10]: inactive | outcome [11]: inactive | outcome [12]: inactive

COc1ccc(Nc2cc(C)nc(-n3nc(C)cc3C)n2)cc1
activity, negative = inhibition [2]: -13% | Potency [1]: > 20.6 µM

CN(C)c1nc(OCCNC(=O)Nc2ccccc2)nc(N(C)C)n1
activity, negative = inhibition [2]: -7.19% | Potency [1]: > 20.6 µM

Cc1cc(C)n(S(=O)(=O)/C=C/c2ccccc2)n1
activity, negative = inhibition [2]: -7.25% | Potency [1]: > 20.6 µM

CCCc1nn(C)c2c1C(c1cccnc1)C(C#N)=C(N)O2 (stereo unspecified)
activity, negative = inhibition [2]: 4.95% | Potency [1]: > 20.6 µM

Cc1nc(SCC(=O)c2ccccc2)c(C#N)c(-c2ccco2)c1C(=O)NCc1ccco1
activity, negative = inhibition [2]: -21.3% | Potency [1]: > 20.6 µM

COc1ccc(CNc2oc(COc3ccc(Cl)cc3)nc2C#N)cc1
activity, negative = inhibition [2]: -26.7% | Potency [1]: > 20.6 µM

COC(=O)c1[nH]c2cc(OC)ccc2c1NC(=O)CN1CCN(c2cccc(C)c2)C(C)C1 (stereo unspecified)
activity, negative = inhibition [2]: -21.4% | Potency [1]: > 20.6 µM

CC(NC(=O)CSc1nc2c(cc1C#N)CN(C)CC2)c1ccccc1 (stereo unspecified)
activity, negative = inhibition [2]: -4.3% | Potency [1]: > 20.6 µM

COCc1[nH]nc2c1C(c1sccc1C)C(C#N)=C(N)O2 (stereo unspecified)
activity, negative = inhibition [2]: -24.3% | Potency [1]: > 20.6 µM

CCOC(=O)C1CCN(c2nc3ccccc3nc2C(C#N)C(=O)NCCc2ccccc2)CC1 (stereo unspecified)
activity, negative = inhibition [2]: -24.6% | Potency [1]: > 20.6 µM

N#CC1=C(SCc2ccccc2)NC2=C(C(=O)CCC2)C1c1ccc2c(c1)OCO2 (stereo unspecified)
activity, negative = inhibition [2]: -5.66% | Potency [1]: > 20.6 µM

Cc1c(C)c2c(c(C)c1O)CC[C@@](C)(CN1CCN(c3cc(N4CCCC4)nc(N4CCCC4)n3)CC1)O2
activity, negative = inhibition [2]: 19.8% [at 38 µM] | Potency [1]: > 46 µM | Potency [4]: > 46 µM | Potency [5]: inactive | outcome [6]: inactive | Potency [13]: 10 µM (active) | Potency [9]: inactive | outcome [10]: inactive | outcome [11]: inactive | outcome [12]: inactive
